Source: PubChem BioAssay (NCATS)
Several values for one entry are separate records, joined by “and”; a condition that tells them apart may be missing. Equal entries are not always repeated. Inconclusive results are not listed. Where a structure was tested more than once in an assay, its records may differ in their call. Activity calls are given as the source filed them. Unless noted, calls come from the whole dose curve; as a rule, active = well fitted curve in the direction sought with a large enough effect; inconclusive = small, poorly fitted or top-dose-only effect, or another doubt; inactive = no such curve, though single readings can be large; an effect the other way counts as inactive or inconclusive.

Experiments:
[1] = target: Guanine nucleotide-binding protein G(i) subunit alpha-1 (Homo sapiens) (UniProt P63096); test: qHTS Assay for Inhibitors of RGS12 GoLoco Motif Activity (Green Fluorophore) (AID 879);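 note: negative values mean loss of peptide binding seen as reduced polarization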
In short: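 Fluorescence polarization assay: 50 nM Gαi1 with 10 nM FITC-labeled RGS12 GoLoco peptide in 10 mM Tris pH 7.5, 150 mM NaCl, 0.1 mM GDP, 0.05% NP40, 10 min at room temperature with compound.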

[2] = target: Cytochrome P450 2C9 (Homo sapiens) (UniProt P11712); test: qHTS Assay for Inhibitors and Substrates of Cytochrome P450 2C9 (AID 883); note: nearly all actives have a fitted effect of over 60% in size; note: potency is the fitted concentration of half-maximal effect
In short: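 Turnover of Luciferin-H (100uM, KM) by 10nM human CYP2C9 was measured over 60 min at 37C with NADPH regeneration; inhibitors and some substrates reduce luminescence. Data normalized to sulphaphenazole 57uM.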

[3] = target: Cytochrome P450 2D6 (Homo sapiens) (UniProt P10635); test: qHTS Assay for Inhibitors and Substrates of Cytochrome P450 2D6 (AID 891); note: nearly all actives have a fitted effect of over 60% in size; note: potency is the fitted concentration of half-maximal effect
In short: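 Human CYP2D6 (5 nM) with 30 uM Luciferin-ME EGE (at Km) in 100 mM KPO4, compound preincubated 10 min, then NADPH regeneration system for 60 min at room temperature. Luciferin read by luminescence; normalized to 1.43 uM quinidine.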

[4] = qHTS Assay for Identification of Small Molecule Antagonists for NFkB Signaling Pathway (AID 895; active = well fitted inhibition curve with a large enough effect in the signal ratio, with a control signal flat, not every such curve was filed as active; the % refers to the signal ratio)
In short: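 Beta-lactamase reporter read-out (460 and 530 nm emission ratio, 405 nm excitation, 2 hrs substrate loading RT) after 5 hr stimulation with 10 pM TNF alpha in compound-treated NFkB-bla ME-180 cells in low-serum medium.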

[5] = target: Cytochrome P450 2C19 (Homo sapiens) (UniProt P33261); test: qHTS Assay for Inhibitors and Substrates of Cytochrome P450 2C19 (AID 899); note: nearly all actives have a fitted effect of over 60% in size; note: potency is the fitted concentration of half-maximal effect
In short: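 Reactions contain 5nM enzyme, 10uM Luciferin-H EGE (KM) and 50mM KPO4; compound preincubates 10 min at 37C, NADPH regeneration starts turnover for 60 min. Luminescence after detection reagent gives activity.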

[6] = qHTS Assay for Identification of Small Molecule Agonists for Thrombopoietin (TPO) Signaling Pathway (AID 917)
In short: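 Murine Ba/F3 cells expressing human TPO receptor and GPIIb-promoter luciferase, IL-3-starved overnight, given compound plus TPO at 26 pM (EC50). After 24 h at 37 C, 5% CO2, luminescence read.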

[7] = target: Muscarinic acetylcholine receptor M1 (Rattus norvegicus) (UniProt P08482); test: qHTS Assay for Antagonists of Acetylcholine Muscarinic M1 Receptor: Kinetic Measurement of Intracellular Calcium Response (AID 943); note: nearly all actives have a fitted effect of over 75% in size; note: potency is the fitted concentration of half-maximal effect
In short: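 CHO cells expressing rat M1 receptor, Fluo-4 loaded, preincubated 10 min with compound, then stimulated with EC80 carbachol (100 nM final). Kinetic calcium fluorescence over 4 min; response taken as peak over basal signal.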

[8] = target: Muscarinic acetylcholine receptor M1 (Rattus norvegicus) (UniProt P08482); test: qHTS Assay for Antagonists of Acetylcholine Muscarinic M1 Receptor: Measurement of IP-One Response (AID 944); note: nearly all actives have a fitted effect of over 75% in size; note: potency is the fitted concentration of half-maximal effect
In short: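 CHO cells stably expressing rat M1, pretreated 10 min with compound, then stimulated 30 min with carbachol at EC80 (200 nM) in LiCl-containing buffer pH 7.4; IP1 accumulation read by HTRF competition (665/620 nm).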

[9] = target: Pyruvate kinase (Leishmania mexicana) (UniProt Q27686); test: qHTS Validation Assay for Inhibitors of Leishmania Mexicana Pyruvate Kinase (AID 945)
In short: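 Read-out: luminescence from PKLight stop/detection reagent, data normalized to DMSO. Reaction: 0.2 nM E451W LmPYK, 0.5 mM PEP, 0.1 mM ADP, pH 7.2, 1 h room temperature.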

[10] = Cellular Toxicity (caspase-3) H-4-II-E (AID 663);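 note: cells exposed to compound for 16 hr before readout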
In short: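 Apoptosis induction is scored as increased luminescence from caspase 3/7 substrate cleavage in rat hepatoma H-4-II-E cells exposed to compound for 16 hr. Activity is scaled between DMSO and 100 uM tamoxifen.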

[11] = Cellular Toxicity (caspase-3) Hek293 (AID 664);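 note: cells exposed to compound for 16 h at 37 °C before readout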
In short: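 HEK293 cells in complete medium treated 16 h at 37 °C, then Caspase-Glo 3/7 luminescence read after 20 min at room temperature. Normalized to DMSO and 100 uM tamoxifen; AC50 from Hill fit of concentration-response.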

[12] = Cellular Toxicity (caspase-3) NIH 3T3 (AID 666);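 note: caspase signal read after 16 h compound exposure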
In short: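 Mouse NIH 3T3 fibroblasts (1000/well) treated 16 h at 37 C; caspase-3/7 activity measured by Caspase-Glo 3/7 luminescence after 20 min. Normalized to DMSO and 100 uM tamoxifen; AC50 from Hill fits.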

[13] = Cellular Toxicity (caspase-3) Renal Proximal Tubule (AID 667);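 note: cells exposed to compound for 16 hours at 37 °C before detection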
In short: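 Freshly isolated primary rat kidney proximal tubule cells, 1000/well, treated 16 hr at 37 °C, then Caspase-Glo 3/7 luminescence after 1 hr. Normalized to DMSO and 10 uM staurosporine; AC50 from Hill fit.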

[14] = Cell Viability - LYMP2-001 (AID 921); note: series mostly up to about 92 µM; nearly all actives have a fitted effect of over 70% in size
In short: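 Human lymphoblastoid LYMP2-001 cells, 2500 per well, in complete medium, treated 24 h at 37 C. Viability from cellular ATP by CellTiter-Glo luminescence; AC50 from Hill-equation fits of qHTS concentration-response.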

[15] = Confirmation and Secondary Assay for Modulators of Hemoglobin Beta Chain Splicing at IVS2 705 locus (AID 930);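 note: HeLa cells stably expressing the EGFP-705 splicing reporter; GFP fluorescence per well restored by corrected splicing of the IVS2-705 intron in EGFP; series mostly up to about 46 µM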
In short: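 Secondary splice-site specificity test uses HeLa expressing CMV-driven EGFP interrupted by IVS2-705; cells were treated 2 days at 37C with 500 nM antisense PNA as positive control.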

[16] = target: Cytochrome P450 3A4 (Homo sapiens) (UniProt P08684); test: qHTS Assay for Activators of Cytochrome P450 3A4 (AID 885); note: nearly all actives have a fitted effect of over 65% in size; note: potency is the fitted concentration of half-maximal effect
In short: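 Signal was normalized against complete inhibition by 57 uM ketoconazole. The reaction used 20nM CYP3A4 with 25uM Luciferin-PPXE, 10-min compound preincubation and a 60-min NADPH-supported step at RT.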

[17] = target: Cytochrome P450 3A4 (Homo sapiens) (UniProt P08684); test: qHTS Assay for Inhibitors and Substrates of Cytochrome P450 3A4 (AID 884); note: series mostly up to about 57 µM; nearly all actives have a fitted effect of over 50% in size
In short: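 20 nM human CYP3A4 with 25 uM Luciferin-PPXE (at KM) in 200 mM KPO4, preincubated 10 min with compound; NADPH regeneration started a 60 min RT reaction. Luciferin detected by luminescence, normalized to 57 uM ketoconazole as full inhibition.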

[18] = Confirmation and Secondary Assay for Modulators of Hemoglobin Beta Chain Splicing at IVS2 654 locus (AID 910);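 note: HeLa cells stably carrying EGFP split by mutant beta-globin IVS2-654 intron; per-well total GFP intensity by laser scanning cytometry after 2-day treatment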
In short: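 Readout: per-well total peak green fluorescence (488 nm ex, 500–520 nm em) from objects 5–250 µm, reflecting correct splicing of an EGFP-654 reporter. Compounds were applied for 2 days at 37 °C to overnight-plated HeLa EGFP-654 cells; controls were DMSO and 500 nM IVS2-654 PNA.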

Measured: Potency

Pyruvate kinase (Leishmania mexicana), sequence (Q27686 2-499 E452W): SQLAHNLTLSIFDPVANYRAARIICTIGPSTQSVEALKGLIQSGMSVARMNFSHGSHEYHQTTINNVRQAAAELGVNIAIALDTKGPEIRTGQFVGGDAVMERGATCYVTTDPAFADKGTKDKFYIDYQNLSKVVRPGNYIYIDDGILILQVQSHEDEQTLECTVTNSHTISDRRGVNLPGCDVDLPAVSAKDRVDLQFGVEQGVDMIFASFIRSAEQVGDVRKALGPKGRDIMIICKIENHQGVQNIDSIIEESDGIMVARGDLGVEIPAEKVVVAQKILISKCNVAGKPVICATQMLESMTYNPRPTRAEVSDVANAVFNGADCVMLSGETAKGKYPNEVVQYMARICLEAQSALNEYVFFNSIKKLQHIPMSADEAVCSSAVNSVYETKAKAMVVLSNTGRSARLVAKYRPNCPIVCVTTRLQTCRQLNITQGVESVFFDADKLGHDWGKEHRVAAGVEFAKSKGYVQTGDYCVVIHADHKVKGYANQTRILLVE
Muscarinic acetylcholine receptor M1 (Rattus norvegicus), sequence (P08482 whole entry, looked up): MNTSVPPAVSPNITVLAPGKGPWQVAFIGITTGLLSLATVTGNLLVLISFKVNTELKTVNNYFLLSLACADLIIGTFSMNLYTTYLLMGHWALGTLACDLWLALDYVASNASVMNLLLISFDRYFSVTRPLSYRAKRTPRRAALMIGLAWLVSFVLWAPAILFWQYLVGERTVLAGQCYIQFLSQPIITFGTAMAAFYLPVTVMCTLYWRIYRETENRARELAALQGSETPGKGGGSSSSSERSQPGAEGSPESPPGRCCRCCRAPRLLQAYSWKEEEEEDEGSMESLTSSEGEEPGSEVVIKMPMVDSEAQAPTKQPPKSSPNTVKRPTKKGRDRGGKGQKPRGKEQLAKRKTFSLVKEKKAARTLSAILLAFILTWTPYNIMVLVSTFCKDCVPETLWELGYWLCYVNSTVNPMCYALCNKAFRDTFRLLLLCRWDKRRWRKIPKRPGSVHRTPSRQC
Cytochrome P450 2D6 (Homo sapiens), sequence (P10635 whole entry, looked up): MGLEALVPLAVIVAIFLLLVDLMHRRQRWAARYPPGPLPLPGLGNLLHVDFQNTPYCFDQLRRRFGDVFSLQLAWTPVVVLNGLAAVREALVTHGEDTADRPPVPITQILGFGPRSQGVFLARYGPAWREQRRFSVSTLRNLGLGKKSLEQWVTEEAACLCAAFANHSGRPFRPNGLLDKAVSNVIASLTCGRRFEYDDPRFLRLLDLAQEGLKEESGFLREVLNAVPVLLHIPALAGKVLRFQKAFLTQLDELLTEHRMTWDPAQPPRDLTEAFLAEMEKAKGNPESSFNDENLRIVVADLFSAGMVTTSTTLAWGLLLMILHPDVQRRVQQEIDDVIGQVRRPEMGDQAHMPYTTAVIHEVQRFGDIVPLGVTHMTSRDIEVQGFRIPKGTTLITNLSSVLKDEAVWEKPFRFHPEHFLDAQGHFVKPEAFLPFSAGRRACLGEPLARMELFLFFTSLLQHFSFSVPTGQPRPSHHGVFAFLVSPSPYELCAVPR
Guanine nucleotide-binding protein G(i) subunit alpha-1 (Homo sapiens), sequence (P63096 whole entry, looked up): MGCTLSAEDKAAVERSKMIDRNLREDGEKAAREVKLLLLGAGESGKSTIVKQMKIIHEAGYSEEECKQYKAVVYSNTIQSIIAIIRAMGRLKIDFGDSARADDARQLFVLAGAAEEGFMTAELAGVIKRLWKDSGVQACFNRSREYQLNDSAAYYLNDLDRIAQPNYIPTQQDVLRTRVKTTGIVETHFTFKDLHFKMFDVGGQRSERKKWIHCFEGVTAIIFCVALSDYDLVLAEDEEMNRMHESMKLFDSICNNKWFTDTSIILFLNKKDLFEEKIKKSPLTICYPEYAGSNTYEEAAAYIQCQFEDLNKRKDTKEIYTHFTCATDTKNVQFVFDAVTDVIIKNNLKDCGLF
Cytochrome P450 3A4 (Homo sapiens), sequence (P08684 whole entry, looked up): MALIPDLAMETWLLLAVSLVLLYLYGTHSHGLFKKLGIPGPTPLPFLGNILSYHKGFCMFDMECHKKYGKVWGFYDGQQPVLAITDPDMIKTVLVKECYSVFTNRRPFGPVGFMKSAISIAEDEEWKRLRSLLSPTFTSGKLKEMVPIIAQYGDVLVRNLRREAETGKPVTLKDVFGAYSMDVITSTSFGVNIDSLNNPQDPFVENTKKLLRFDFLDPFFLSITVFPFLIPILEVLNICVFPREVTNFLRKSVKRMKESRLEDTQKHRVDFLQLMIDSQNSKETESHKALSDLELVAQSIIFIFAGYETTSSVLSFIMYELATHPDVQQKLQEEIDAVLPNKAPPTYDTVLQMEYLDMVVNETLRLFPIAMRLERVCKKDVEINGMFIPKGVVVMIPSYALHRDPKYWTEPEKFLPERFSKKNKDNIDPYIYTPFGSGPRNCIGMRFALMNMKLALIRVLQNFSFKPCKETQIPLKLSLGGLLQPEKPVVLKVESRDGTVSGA
Cytochrome P450 2C9 (Homo sapiens), sequence (P11712 whole entry, looked up): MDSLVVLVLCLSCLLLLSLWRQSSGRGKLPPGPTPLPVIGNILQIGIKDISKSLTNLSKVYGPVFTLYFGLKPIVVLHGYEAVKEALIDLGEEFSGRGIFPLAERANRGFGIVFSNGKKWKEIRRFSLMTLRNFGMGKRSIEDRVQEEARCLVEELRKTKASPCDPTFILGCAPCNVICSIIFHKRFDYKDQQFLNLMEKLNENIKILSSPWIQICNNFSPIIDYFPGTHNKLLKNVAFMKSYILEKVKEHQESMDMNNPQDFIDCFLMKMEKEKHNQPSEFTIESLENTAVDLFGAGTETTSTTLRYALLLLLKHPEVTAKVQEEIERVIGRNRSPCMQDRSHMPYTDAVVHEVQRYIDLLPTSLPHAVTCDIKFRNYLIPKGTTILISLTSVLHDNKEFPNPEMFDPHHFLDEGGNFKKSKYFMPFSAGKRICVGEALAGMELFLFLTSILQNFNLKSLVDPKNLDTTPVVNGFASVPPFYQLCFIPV
Cytochrome P450 2C19 (Homo sapiens), sequence (P33261 whole entry, looked up): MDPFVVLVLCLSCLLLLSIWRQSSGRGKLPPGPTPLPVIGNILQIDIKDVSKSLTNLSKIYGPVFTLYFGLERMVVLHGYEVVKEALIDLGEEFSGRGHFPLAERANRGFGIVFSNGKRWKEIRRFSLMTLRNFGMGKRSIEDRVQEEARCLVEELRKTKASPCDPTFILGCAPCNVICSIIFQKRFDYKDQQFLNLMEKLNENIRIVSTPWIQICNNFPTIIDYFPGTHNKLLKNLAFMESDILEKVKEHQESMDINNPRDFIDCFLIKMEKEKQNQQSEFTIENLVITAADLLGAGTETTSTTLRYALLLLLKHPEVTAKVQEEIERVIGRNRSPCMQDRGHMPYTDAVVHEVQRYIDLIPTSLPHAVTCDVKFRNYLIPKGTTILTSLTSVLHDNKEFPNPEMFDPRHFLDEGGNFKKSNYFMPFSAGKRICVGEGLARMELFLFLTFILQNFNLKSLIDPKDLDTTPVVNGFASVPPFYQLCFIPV

Cc1ccc(=O)n(-c2ccccc2)c1
inactive: [1] | [2] | [3] | [4] | [5] | [6] | [7] | [8] | [9]

CN=C(NC#N)NCCSCc1nc[nH]c1C
inactive: [10] | [11] | [12] | [13] | [1] | [2] | [3] | [5] | [6] | [14] | [15] | [8] | [9]

CN(C(=O)CCCOc1ccc2[nH]c(=O)ccc2c1)C1CCCCC1
inactive: [1] | [2] | [16] | [3] | [5] | [6] | [9]

NC(=Nc1ccccc1)Nc1ccccc1
inactive: [10] | [11] | [12] | [13] | [17] | [14]

CCN(CC)CCNC(=O)c1cc(S(C)(=O)=O)ccc1OC
inactive: [1] | [2] | [17] | [4] | [6] | [15] | [9]

C[N+](C)(C)CCOC(N)=O
inactive: [1] | [17] | [5] | [18] | [6] | [15] | [9]

Nc1nc(N)c2nc(-c3ccccc3)c(N)nc2n1
inactive: [10] | [11] | [12] | [13] | [1] | [6] | [15] | [8]

Cc1ccc(Cl)c(Nc2ccccc2C(=O)O)c1Cl
inactive: [1] | [17] | [18] | [6] | [15] | [9]
active: [2] 7.94 µM and 1.26 µM | [16] 20 µM and 12.6 µM and 25.1 µM

CCCCNC(=O)NS(=O)(=O)c1ccc(C)cc1
inactive: [10] | [11] | [12] | [13] | [1] | [3] | [5] | [14] | [15] | [8] | [9]

CN(C)C(=O)Oc1cccc([N+](C)(C)C)c1
inactive: [1] | [17] | [4] | [18] | [6] | [15] | [9]

C[C@H](CS)C(=O)N1CCC[C@H]1C(=O)O
inactive: [1] | [2] | [17] | [3] | [5] | [9]

CCO/C([O-])=N/c1c[n+](N2CCOCC2)no1
inactive: [1] | [2] | [16] | [3] | [5] | [18] | [6] | [15] | [7] | [9]

Cc1scc2c1N(C(=O)CN1CCN(C)CC1)c1ccccc1NC2=O
inactive and 3.98 µM (active): [5]
active: [2] 2.51 µM | [3] 5.01 µM | [7] 0.0316 µM | [8] 0.0282 µM
inactive: [1] | [17] | [18] | [6] | [15] | [9]

CCCOc1ccccc1-c1nc2n[nH]nc2c(=O)[nH]1
inactive: [1] | [17] | [4] | [6] | [15] | [9]

CC[N+](C)(C)c1cccc(O)c1
inactive: [1] | [17] | [4] | [6] | [15] | [9]

O=C(O)CCCCCCCC(=O)O
inactive: [1] | [17] | [6] | [15] | [7] | [8] | [9]

CC1=C(C)C(=O)C(CCCCC#CCCCC#CCO)=C(C)C1=O
inactive: [1] | [6] | [7] | [9]
active: [2] 5.01 µM | [3] 31.6 µM | [5] 5.01 µM

COc1cc(Cc2cnc(N)nc2N)cc(OC)c1OC
inactive: [10] | [11] | [12] | [13] | [1] | [18] | [6] | [14] | [15] | [8] | [9]
